From PubChem BioAssay
Rows were chosen to be rich in hits. Some 7.3% of all compounds tested hit in one or more screens of this group.
SMN2 splice enh: SMN2 splice variant enhancement; actives 2.8% (n = 210,000); Potency, µM (doses to about 46.1 µM), for inactives: at the top dose activity change, positive = activation, most hits filed as activators; HEK293 SMN2-luciferase splicing reporter, luminescence, 30-36 h; also: % of control where 0% means no effect; nearly all actives have a fitted effect of over 55% in size
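qHTS luciferase splicing reporter: luminescence rises when SMN2 exon 7 is included in transfected HEK293 cells. Compound exposure lasted 30-36 h at 37C, with 4.5 mM final sodium butyrate as control, followed by a ONE-Glo read.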
KinaseGlo FLuc: Kinase-Glo luciferase inhibition (counter-screen) | Kinase-Glo luciferase, ATP luminescence, 8 min | Potency, µM (series often up to 38.3 µM), for the others: at the highest dose activity change, negative = inhibition, hits mostly inhibitors | actives 0.28% (n = 200,000); also: % is scaled to controls: 0 for no effect and ±100 for the full control effect; nearly all actives have a fitted effect of over 60% in size
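Kinase-Glo luciferase light output from ATP and luciferin was measured with 10 uM ATP, within the enzyme's linear range. Buffer: 50 mM imidazole pH 7.2, 50 mM KCl, 7 mM MgCl2, 0.01% Tween 20, 0.05% BSA; luminescence read after 8 min at ambient temperature.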
ELG1 genotoxic: genotoxicity induction in ELG1-luciferase HEK293T cells; HEK293T ELG1-luciferase reporter, luminescence, 16 h; Potency, µM (highest dose often 46 µM), for inactives: at the top dose activity change, positive = activation, usual class: activators; actives 1.3% (n = 330,000); AID 504466; also: % of control where 0% means no effect; nearly all actives have a fitted effect of over 60% in size
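Screening used a luciferase reporter fused to human ELG1 in HEK293T cells. Luminescence was read on a CCD plate imager after 16 hr exposure and 30 min ONE-Glo incubation.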
FLuc counter: counter-screen for miR-21 project: firefly luciferase inhibitors or activators; P08659; purified FLuc, Km substrates, luminescence inhibition; Potency, µM (top dose mostly 57.5 µM), for inactives: at the highest dose activity change, negative = inhibition, hits mostly inhibitors; actives 6.9% (n = 360,000); AID 588342;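 also: plate controls were vehicle for no effect and reference inhibitor for full effect; nearly all actives have a fitted effect of over 55% in size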
Target sequence (P08659 whole entry, looked up): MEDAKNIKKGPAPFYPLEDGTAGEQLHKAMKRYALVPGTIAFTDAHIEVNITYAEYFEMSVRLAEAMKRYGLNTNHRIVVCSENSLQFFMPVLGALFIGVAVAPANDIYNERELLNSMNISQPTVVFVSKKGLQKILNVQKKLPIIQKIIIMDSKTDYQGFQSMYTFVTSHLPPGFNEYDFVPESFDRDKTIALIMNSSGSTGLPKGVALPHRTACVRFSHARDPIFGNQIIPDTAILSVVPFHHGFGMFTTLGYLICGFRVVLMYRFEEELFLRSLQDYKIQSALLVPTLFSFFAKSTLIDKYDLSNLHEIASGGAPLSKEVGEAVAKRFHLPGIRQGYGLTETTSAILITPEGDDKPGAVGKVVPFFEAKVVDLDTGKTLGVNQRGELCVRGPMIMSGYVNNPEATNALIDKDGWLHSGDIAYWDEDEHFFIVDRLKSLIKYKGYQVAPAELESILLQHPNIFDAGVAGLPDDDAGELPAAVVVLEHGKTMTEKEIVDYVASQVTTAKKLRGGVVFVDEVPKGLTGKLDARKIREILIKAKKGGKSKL
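Biochemical qHTS of compounds, final roughly 60 µM downward over six points, against 10 nM purified firefly luciferase using Km concentrations of substrates (10 uM D-luciferin, 10 uM ATP) in Tris acetate pH 7.5 buffer; luminescence output.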
NPC1 promoter act: activates the NPC1 promoter; AID 485313; actives 2.4% (n = 320,000); Huh7 NPC1 promoter luciferase reporter, 24 h; Potency, µM (top dose mostly 9.22 µM), for the others: at the highest dose activation, actives largely listed as activators; also: % of control where 0% means no effect; nearly all actives have a fitted effect of over 60% in size
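NPC1 promoter–luciferase Huh7 cells; 24 h compound; luminescence.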
Rab9 promoter act: activates the Rab9 promoter; Huh7 Rab9 promoter-luciferase reporter, luminescence, 24 h; Potency, µM (highest dose often 9.22 µM), inactives show top-dose activation, negative = inhibition, most hits filed as activators; actives 2.8% (n = 320,000); also: % of control where 0% means no effect; nearly all actives have a fitted effect of over 60% in size
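Luciferase signal after 10 min detection reagent at ambient indicates Rab9 promoter upregulation; stably transfected Huh7 cells were treated 24 h with compound in DMSO at 37 °C, 5% CO2.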
Active calls of the source: *; ? = inconclusive; nt = no result shown. Calls follow the shape of the dose curve; as a rule, active = well fitted curve in the direction sought with a large enough effect; inconclusive = small, poorly fitted or top-dose-only effect, or another doubt; inactive = no such curve, though single readings can be large; an effect the other way counts as inactive or inconclusive. Potency is read from the fitted curve at half-maximal effect.

SMILES	SMN2 splice enh	KinaseGlo FLuc	ELG1 genotoxic	FLuc counter	NPC1 promoter act	Rab9 promoter act
C/C(=N\NC(=O)c1cc(-c2cccc(OC(C)C)c2)nc2ccccc12)c1cccnc1	nt	nt	3%	0.6µM*	24%	?
O=C(Nc1ccc(OC(F)(F)F)cc1)C1=NCCN1	2%	-6%	10%	6.7µM*	?	2%
COc1ccc(Cl)cc1NC(=O)CN(C)C(=O)CCSc1ccc(C)cc1	nt	nt	0%	19µM*	1%	-8%
COc1ccc(N(CC(=O)NN=C2CCCCCCC2)S(=O)(=O)c2ccccc2)cc1Cl	-1%	-1%	1%	-3%	4%	-2%
N#C/C(=C(\O)Cc1ccccc1)c1nc2ccccc2[nH]1	-25%	-3%	?	-3%	3%	-3%
O=C(CCCN1C(=O)/C(=C\c2cccs2)SC1=S)Nc1ccc(C(=O)O)cc1	-1%	-2%	-13%	?	-2%	-1%
C=CCOc1ccc(/C=C2\SC(=S)N(C(C(=O)O)c3ccccc3)C2=O)cc1 (stereo not drawn)	nt	nt	-3%	21µM*	0%	-3%
COc1ccc(/C=C/C(=O)NCCSCc2ccco2)cc1	7%	4%	3%	17µM*	-1%	-1%
COc1ccc(NC(=O)Cc2coc3cc(C)ccc23)cc1S(=O)(=O)N1CCOCC1	-5%	2%	2%	15µM*	13%	20%
Cn1c(/C(C#N)=C/c2ccc(C(F)(F)F)cc2)nc2ccccc21	-10%	nt	nt	6.7µM*	nt	nt
CCc1ccc(-n2nc3cc(C)c(NC(=O)c4ccccc4C)cc3n2)cc1	11%	nt	nt	?	nt	nt
COC(=O)c1cccc(NC(=O)c2ccc3c(c2)C(=O)N(CC2CCCO2)C3=O)c1 (stereo not drawn)	13%	-6%	0%	24µM*	3%	0%
O=C(Cc1cccs1)Nc1ccc(-c2nc3ccccc3[nH]2)cc1	18µM*	-18%	?	1.5µM*	1.8µM*	1.6µM*
Cc1c(C(=O)Nc2ccncc2)oc2ccccc12	-24%	-13%	?	19µM*	15%	14%
COc1ccccc1N1CCN(Cc2nc3ccccc3[nH]2)CC1	nt	nt	-9%	0%	5%	-1%
O=C(c1cnccn1)N1CCc2ccccc21	9%	-6%	10%	-14%	8%	0%
CN(C)c1ccc(/C=N/NC(=O)CCC(=O)NCc2ccccc2)cc1	8%	1%	-1%	?	0%	2%
COc1cccc(/C=N/NC(=O)CNC(=O)c2cccnc2)c1O	nt	nt	1%	-1%	-6%	-12%
CCn1nc(NS(=O)(=O)c2cccc3nonc23)c2cc3ccc(C)cc3nc21	nt	nt	4%	30µM*	1%	3%
COc1ccc(NC(=O)Nc2ccc(N3CCOCC3)c3nonc23)c(OC)c1	7%	-3%	6%	-1%	0%	-3%
Oc1ccc(/C=C/c2ccc3ccccc3n2)cc1	2.8µM*	?	0.26µM*	0.13µM*	?	?
C#CCOc1ccc(/C=C2/C(=O)N(c3cccc(C(=O)O)c3)N=C2C)cc1OC	nt	nt	10%	12µM*	-1%	-1%
Cc1nn(-c2nc3ccccc3s2)c(N)c1Sc1ccc(F)cc1	1%	-7%	?	?	3.2µM*	1.1µM*
O=C(CCn1c(=O)c2cccn2c2ccc(F)cc21)NCCc1ccc(Cl)cc1	nt	nt	nt	0%	nt	nt
CCN(CC)c1ccc(C(=O)OCC(=O)Nc2ncccn2)cc1	nt	nt	-2%	nt	nt	nt
O=C(C[n+]1ccc(C(=O)N/N=C/c2ccc(Cl)cc2Cl)cc1)c1ccccc1	6%	-5%	-2%	2%	-5%	3%
Cc1ccccc1Cn1ccc(NC(=O)c2cc3ncc(Br)cn3n2)n1	2%	-1%	0%	11µM*	-2%	-2%
Cc1cc(Cl)ccc1NC(=S)NC(C)(C)C	-14%	1%	-4%	-4%	-1%	1%
Cc1ccc(N(C(=O)c2csnn2)C(C(=O)NC(C)(C)C)c2cccs2)cc1 (stereo not drawn)	-4%	-1%	1%	-2%	-3%	-6%
NC(=O)c1c(NC(=O)c2ccccc2)sc2c1CCN(Cc1ccccc1)C2	nt	nt	13%	-2%	3%	20%
